# Results filed as inconclusive are left out. Values without a mark were called inactive. The source made the active and inactive calls. Calls come from the whole dose curve; as a rule, active = well fitted inhibition curve with a large enough effect; inconclusive = small, poorly fitted or top-dose-only effect, or effect the other way; inactive = flat fitted curve, though single readings scatter.
# Molecular target: Lysosomal acid glucosylceramidase (Homo sapiens) (UniProt P04062)
# Assay: qHTS Assay for Inhibitors and Activators of N370S glucocerebrosidase as a Potential Chaperone Treatment of Gaucher Disease: Activity in Non-Mutant Spleen Homogenate Using a Red Fluorescent Substrate
# Settings: red fluorogenic substrate GCase activity; series mostly up to 50.2 µM; activity change, negative = inhibition: at the top concentration
# Excerpt: NIH Chemical Genomics Center [NCGC]
# NIH Molecular Libraries Probe Production Centers Network [MLPCN]
# Assay Submitter (PI): Wei Zheng
# Glucocerebrosidase (GC) catalyzes the hydrolysis of beta-glucocerebroside to glucose and ceramide in lysosomes. Mutations in the glucocerebrosidase gene result in Gaucher disease, an autosomal recessive lysosomal storage disorder. Many of the mutations encountered in patients with Gaucher disease are missense alterations that may cause misfolding, decreased stability and/or mistrafficking of this lysosomal protein. […] These inhibitors include iminosugar analogs and three non-iminosugar inhibitors identified from a previous HTS of 62,000 compounds with the wild type recombinant enzyme. However, the enhancement of enzyme activity by the chaperone action of an enzyme inhibitor must be balanced against the direct inhibition of the enzyme. An enzyme activator could also function as a chaperone by binding to the enzyme and helping to correct its misfolding and mistrafficking. While activators for GC have not yet been identified, they may have better therapeutic potential than inhibitors. Therefore the discovery and development of chemical activators may provide a new strategy for the chaperone therapy.
# We have optimized a new assay using N370S mutant GC derived from the spleen of a Gaucher patient. […] In addition, the MLPCN compound library has expanded, which increases the chance of finding new and better probes.
# This confirmation assay tests for compound activity in spleen homogenate containing wildtype enzyme using an alternate resorufin-based substrate.
# NCGC Assay Protocol Summary:
# This is a fluorogenic enzyme assay with resorufin-beta-D-glucopyranoside as the substrate and wildtype glucocerebrosidase from human spleen homogenate as the enzyme preparation. Upon the hydrolysis of this fluorogenic substrate, the resulting product, […] which can be detected by a standard fluorescence plate reader. Data were normalized to the controls for basal activity (without enzyme) and 100% activity (with enzyme). The AC50 values were determined from concentration-response data modeled with the standard Hill equation.
# Assay buffer: 50 mM citric acid (titrated with potassium phosphate to pH 5.0), 100 mM potassium chloride, 10 mM sodium chloride, 1 mM magnesium chloride, 0.01% Tween-20.
# 1536-well assay protocol:
# (1) Add 2 ul/well of spleen homogenate (27 ug final)
# (2) Add 23 nL compounds in DMSO solution. The final titration was 0.5 nM to 58 uM.
# (3) Add 2 ul of substrate (1 mM final)
# (4) Incubate at 37C for 40 min.
# (5) Add 2 ul stop solution (1M NaOH and 1M Glycine mixture, pH 10)
# (6) Detect the assay plate in a ViewLux plate reader (PerkinElmer) with Ex=365 nm and Em=440nm.
# Keywords: Glucocerebrosidase, beta-glucosidase, Gaucher Disease, pharmacological chaperone, chaperone therapy, high throughput screening, glucocerebrosidase inhibitor, MLSMR, MLSCN, NIH Roadmap, qHTS and NCGC
# Lysosomal acid glucosylceramidase (Homo sapiens), sequence (P04062 whole entry, looked up): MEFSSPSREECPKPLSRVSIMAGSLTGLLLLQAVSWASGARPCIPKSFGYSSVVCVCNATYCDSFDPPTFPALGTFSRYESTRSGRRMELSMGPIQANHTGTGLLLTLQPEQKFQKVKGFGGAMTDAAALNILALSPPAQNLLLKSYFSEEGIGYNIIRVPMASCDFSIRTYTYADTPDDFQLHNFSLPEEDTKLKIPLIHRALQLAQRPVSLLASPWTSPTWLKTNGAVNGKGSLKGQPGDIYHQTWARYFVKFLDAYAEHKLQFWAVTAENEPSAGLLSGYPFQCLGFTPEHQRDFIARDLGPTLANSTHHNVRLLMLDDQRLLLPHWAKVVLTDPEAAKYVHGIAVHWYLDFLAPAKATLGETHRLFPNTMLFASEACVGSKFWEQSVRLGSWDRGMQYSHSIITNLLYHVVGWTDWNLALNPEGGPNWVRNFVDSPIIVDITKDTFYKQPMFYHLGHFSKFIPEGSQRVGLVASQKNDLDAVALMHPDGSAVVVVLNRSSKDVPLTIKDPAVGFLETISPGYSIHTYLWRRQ
Compound,Potency,"activity change, negative = inhibition [%]"
O=S(=O)(c1ccc2c(c1)OCCO2)N1CCN(c2nc(-c3ccccc3)nc3ccccc23)CC1,4470 nM (active),–
O=S(=O)(c1ccccc1Br)N1CCN(c2nc(-c3cccs3)nc3ccccc23)CC1,562 nM (active),–
O=S(=O)(c1ccc2c(c1)OCCO2)N1CCN(c2nc(-c3cccs3)nc3ccccc23)CC1,141 nM (active),–
O=S(=O)(c1ccccc1)N1CCN(c2nc(-c3cccs3)nc3ccccc23)CC1,316 nM (active),–
CCc1cc(C(=O)N/N=C/c2c(C)[nH]c3ccccc23)cs1,–,24.5
N#Cc1ccccc1S(=O)(=O)N1CCN(c2nc(-c3cccs3)nc3ccccc23)CC1,1120 nM (active),–
COc1cc(OC)c2c(N)c(C#N)c(C(F)(F)C(F)(F)F)nc2c1,–,-0.154
Cc1ccc(S(=O)(=O)N2CCN(c3nc(-c4cccs4)nc4ccccc34)CC2)cc1,316 nM (active),–
COc1ccc(Nc2nc(-c3cccs3)nc3ccccc23)cc1,1410 nM (active),–
Cc1cc(N2CCOCC2)nc2ccc(NC(=O)CCC(=O)NC3CCCCC3)cc12,–,-9.8
O=S(=O)(c1ccc(Br)cc1)N1CCN(c2nc(-c3cccs3)nc3ccccc23)CC1,794 nM (active),–
CCCNC(=O)COC(=O)c1ccccc1OCC(=O)Nc1ccc(Br)cc1,–,-7.67
CCOc1ccccc1NC(=O)CN(c1ccc(C)cc1)S(=O)(=O)c1c(C)noc1C,–,-9.17
O=S(=O)(c1cccc(C(F)(F)F)c1)N1CCN(c2nc(-c3ccccc3)nc3ccccc23)CC1,8910 nM (active),–
Cc1cc(Nc2cccc(Cl)c2)nc2ccc(NC(=O)C3CCC(C)CC3)cc12 (stereo not given),–,-7.54
O=C(Nc1cnn(Cc2ccc(F)cc2)c1)c1cnn2c(C(F)F)cc(-c3ccccc3)nc12,–,23.4
Cc1cccc(Nc2nc(NCCO)nc(N3CCCC3)n2)c1,–,-18.3
O=S(=O)(c1ccccc1C(F)(F)F)N1CCN(c2nc(-c3ccccc3)nc3ccccc23)CC1,1000 nM (active),–
Cc1cc(N2CCN(c3ncccn3)CC2)nc2ccc(NC(=O)C3CCC(C)CC3)cc12 (stereo not given),11200 nM (active),–
Cc1ccc(Cl)cc1NC(=O)c1ccccc1OCC(=O)Nc1ccc(Cl)cc1,–,27.3

# From PubChem BioAssay AID2588 (National Center for Advancing Translational Sciences (NCATS), 2010)
